Shown are actives, neighbours in structure and some others; about 12% of the full set was active somewhere.
BAZ2B block = blocks human BAZ2B. Potency, µM (doses to about 114 µM), without a hit: top-dose activity change, negative = inhibition, most hits filed as inhibitors. Q9UIF8. 360,000 compounds, 4.4% hits. AlphaScreen BAZ2B-H3K14Ac peptide displacement. AID 504333; also: potency is read from the fitted curve at half-maximal effect; % is scaled to controls: 0 for no effect and ±100 for the full control effect; nearly all actives have a fitted effect of over 60% in size
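AlphaScreen displacement of biotin-H3(5-23)K14Ac peptide (50 nM final) from BAZ2B (50 nM final) in PBS pH 7.4, 0.01% Tween-20; complex preformed 30 min RT, then compounds (top 110 uM) 30 min RT, beads 20 min dark.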
PI5P4K alpha inh = PI5P4K alpha (human) kinase inhibition; AID 652105; max response, %; 330,000 compounds, 1.2% hits; P48426; PI5P4Kalpha enzyme, ADP-Glo luminescence, 60 min; hits give low values; active = max response of -50% or lower; inconclusive = between -30% and -50%; inactive = -30% or higher; also: value at the top dose of about 77 µM; % is scaled to controls: 0 for no effect and ±100 for the full control effect
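Single end-point luminescence (ADP-Glo) quantified ADP from PI5P4Kalpha turnover; ATP 5 microM final, 1 h at RT, 0.1% CHAPS and 0.28 mM EGTA in HEPES pH 7.4.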
HP1b binding inh = blocks HP1-beta chromodomain binding to methylated histone tails | 390,000 compounds, 0.56% hits | P83916 | Potency, µM (doses to about 114 µM), for the others: at the highest dose activity change, negative = inhibition, usual class: inhibitors | AID 540317 | AlphaScreen HP1-beta / biotin-H3K9me3 peptide binding; also: potency is read from the fitted curve at half-maximal effect; nearly all actives have a fitted effect of over 70% in size
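AlphaScreen: HP1-beta (50 nM) preformed 30 min with biotin-H3(1-18)K9me3 peptide (50 nM) in PBS pH 7.4, 0.01% Tween-20. Compound added for 30 min at RT, then streptavidin donor/nickel chelate acceptor beads (10 ug/mL) for 30 min.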
G9a block = inhibitors of human histone lysine methyltransferase G9a | Q96KQ7 | G9a H3K9 monomethylation, AlphaScreen, 2 h | Potency, µM (doses to about 102 µM), without a hit: at the top dose activity, negative = inhibition, usual class: inhibitors | 350,000 compounds, 8.8% hits | AID 504332; also: potency is read from the fitted curve at half-maximal effect; % is scaled to controls: 0 for no effect and ±100 for the full control effect; nearly all actives have a fitted effect of over 75% in size
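AlphaScreen detection with an anti-monomethyl H3K9 antibody quantified product after a 2 h room-temperature reaction containing 500 nM biotinylated H3K9 peptide, 20 µM SAM and 20 nM enzyme, which had been preincubated 15 min with compound.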
PLK1 PBD block = inhibitors of human PLK1 polo-box domain binding | Potency, µM, inactives show max response, negative = inhibition, hits mostly inhibitors | Plk1 PBD binding of FITC phosphopeptide, fluorescence polarization | 360,000 compounds, 2.8% hits; also: potency is read from the fitted curve at half-maximal effect; series mostly up to about 57 µM; % is scaled to controls: 0 for no effect and ±100 for the full control effect; nearly all actives have a fitted effect of over 65% in size
JMJD2A Tudor = blocks the human JMJD2A Tudor domain; O75164; AlphaScreen JMJD2A-Tudor / H3K4me3 peptide binding; Potency, µM (series often up to 114 µM), for inactives: top-dose activity change, negative = inhibition, most hits filed as inhibitors; 390,000 compounds, 4.4% hits; AID 504339; also: potency is read from the fitted curve at half-maximal effect; % is scaled to controls: 0 for no effect and ±100 for the full control effect; nearly all actives have a fitted effect of over 50% in size
Target sequence (O75164 whole entry, looked up, the tested form may be a part): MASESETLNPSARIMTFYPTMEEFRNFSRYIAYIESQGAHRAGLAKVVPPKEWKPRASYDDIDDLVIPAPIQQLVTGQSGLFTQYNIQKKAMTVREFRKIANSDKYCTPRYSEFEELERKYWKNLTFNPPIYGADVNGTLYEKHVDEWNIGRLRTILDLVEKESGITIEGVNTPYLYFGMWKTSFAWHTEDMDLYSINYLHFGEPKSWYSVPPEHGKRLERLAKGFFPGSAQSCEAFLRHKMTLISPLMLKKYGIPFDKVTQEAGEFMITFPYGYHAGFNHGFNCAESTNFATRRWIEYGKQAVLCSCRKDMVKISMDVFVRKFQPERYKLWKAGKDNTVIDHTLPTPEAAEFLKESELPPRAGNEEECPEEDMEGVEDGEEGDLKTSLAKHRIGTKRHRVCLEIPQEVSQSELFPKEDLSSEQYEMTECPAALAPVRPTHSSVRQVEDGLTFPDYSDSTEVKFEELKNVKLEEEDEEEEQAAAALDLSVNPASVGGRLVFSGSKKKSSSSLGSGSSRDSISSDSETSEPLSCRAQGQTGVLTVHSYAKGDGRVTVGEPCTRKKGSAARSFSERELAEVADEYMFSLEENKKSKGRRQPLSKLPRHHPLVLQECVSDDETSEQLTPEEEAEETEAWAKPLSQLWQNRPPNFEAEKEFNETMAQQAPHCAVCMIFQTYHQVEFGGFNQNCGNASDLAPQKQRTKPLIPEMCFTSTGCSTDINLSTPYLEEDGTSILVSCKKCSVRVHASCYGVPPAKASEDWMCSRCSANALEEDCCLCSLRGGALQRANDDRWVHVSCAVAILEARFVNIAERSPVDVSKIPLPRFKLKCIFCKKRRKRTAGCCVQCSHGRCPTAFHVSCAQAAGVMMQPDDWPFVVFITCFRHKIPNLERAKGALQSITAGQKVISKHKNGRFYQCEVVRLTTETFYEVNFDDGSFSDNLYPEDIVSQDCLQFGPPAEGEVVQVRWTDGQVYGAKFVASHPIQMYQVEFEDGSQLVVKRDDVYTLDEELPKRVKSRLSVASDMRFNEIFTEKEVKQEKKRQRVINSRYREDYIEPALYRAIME
Active calls of the source: *; [ ] = dose if it differs, or a comment. Unless noted, calls follow the shape of the dose curve; as a rule, active = well fitted curve in the direction sought with a large enough effect; inconclusive = small, poorly fitted or top-dose-only effect, or another doubt; inactive = no such curve, though single readings can be large; an effect the other way counts as inactive or inconclusive.

`COc1ccc(Oc2ncc3nc(-c4cccs4)c(=O)n(Cc4cccs4)c3n2)cc1` gave G9a block 6%[12.7 µM].
For COC(=O)/C(C#N)=C/c1c(N2CCCCCC2)nc2c(C)cccn2c1=O the results were BAZ2B block 23%, PI5P4K alpha inh 1, HP1b binding inh -1%, G9a block 36%, PLK1 PBD block -9% and JMJD2A Tudor -33%.
O=C(NCc1ccccc1F)C12CC3CC(CC(C3)C1)C2 was read as PI5P4K alpha inh 1, HP1b binding inh 15%, PLK1 PBD block -16% and JMJD2A Tudor -13%.
For C=CCN(C(=O)CSC1=NC(=O)CN1C(C)=O)c1nc(C)c(-c2ccccc2)s1 the results were BAZ2B block 35µM*, PI5P4K alpha inh -1, HP1b binding inh 8%, G9a block 40µM*, PLK1 PBD block inconclusive and JMJD2A Tudor inconclusive.
For Cn1nc(-c2ccc(Cl)cc2)c2cc(C(=O)NC3CC3)sc21 the results were BAZ2B block -2%, PI5P4K alpha inh -19, HP1b binding inh 2%, G9a block 20%, PLK1 PBD block 30µM* and JMJD2A Tudor inconclusive.
Screening COCCN(C(=O)Cc1cccs1)c1nnc(-c2ccncc2)s1 returned BAZ2B block 79µM*, PI5P4K alpha inh -2, HP1b binding inh 5%, G9a block inconclusive, PLK1 PBD block 1% and JMJD2A Tudor -24%.
`CCCCOc1ccc(S(=O)(=O)n2nc(C)c(S(=O)(=O)N3CCC(C)CC3)c2C)cc1` gave BAZ2B block 5%, HP1b binding inh 26%[57 µM], G9a block -2%[59 µM] and JMJD2A Tudor 1%.
For N#CC1=C(N)NC(=S)C(C(N)=O)C1c1ccccc1F (stereo unspecified) the results were BAZ2B block -15%, PI5P4K alpha inh inconclusive, HP1b binding inh 9%, G9a block 50µM*, PLK1 PBD block 19µM* and JMJD2A Tudor -29%.
For Cc1cc(Cl)ccc1OCC(=O)N[C@@H](Cc1ccccc1)c1nc2ccccc2[nH]1 the results were BAZ2B block 56µM*, PI5P4K alpha inh 11, HP1b binding inh 34%, G9a block inconclusive, PLK1 PBD block -17% and JMJD2A Tudor -17%.
For COc1ccc(OCCN2CCOCC2)cc1 the results were BAZ2B block inconclusive, PI5P4K alpha inh -2, HP1b binding inh inconclusive, G9a block 32µM*, PLK1 PBD block 5% and JMJD2A Tudor 50µM*.
S=C(c1ccccc1)N1CCN(c2ccccc2)CC1 was read as PI5P4K alpha inh 3, HP1b binding inh inconclusive, PLK1 PBD block 27µM* and JMJD2A Tudor -35%.
CC(C)c1ccc(NC2CCCN(C(=O)c3ccccc3-c3ncc[nH]3)C2)cc1 (stereo unspecified) was read as BAZ2B block 56µM*, PI5P4K alpha inh -6, HP1b binding inh 0%, G9a block 45µM*, PLK1 PBD block 0% and JMJD2A Tudor inconclusive.
CCCNC(=O)c1cccc(Cn2cc(Br)c([N+](=O)[O-])n2)c1 was read as BAZ2B block -1%, PI5P4K alpha inh -2, HP1b binding inh 24%, G9a block -11%, PLK1 PBD block 6% and JMJD2A Tudor 2%.
`CC(=O)C(C(C)=O)C1(O)C(=O)c2ccccc2C1=O` gave BAZ2B block -2%, PI5P4K alpha inh 3, HP1b binding inh 51%, G9a block 50µM*, PLK1 PBD block -12% and JMJD2A Tudor -5%.
COC(=O)c1cc(OC)c(OC)cc1NC(=O)c1csc(C)c1 was read as BAZ2B block -22%, PI5P4K alpha inh -1, HP1b binding inh 35%, G9a block -2%, PLK1 PBD block -2% and JMJD2A Tudor -3%.
`Cc1ccc(-n2nc3c(c2NC(=O)c2ccco2)CS(=O)C3)c(C)c1` (stereo unspecified) gave BAZ2B block 9%, PI5P4K alpha inh -10, HP1b binding inh 23%, G9a block 14µM*, PLK1 PBD block -12% and JMJD2A Tudor -15%.
For COCCNS(=O)(=O)c1ccc2c(c1)Cc1cc(S(=O)(=O)NCCOC)ccc1-2 the results were BAZ2B block -10%, PI5P4K alpha inh -18, HP1b binding inh -9%, G9a block 15%, PLK1 PBD block 19µM* and JMJD2A Tudor inconclusive.
CCOCCc1nn2c(=O)cc(COC(=O)Cc3ccccc3)nc2s1 was read as BAZ2B block -8%, HP1b binding inh 28%, G9a block 27%[59 µM] and JMJD2A Tudor -11%.
`O=C1CCC[C@@H]2C=C[C@H](c3ccc(Br)cc3)[C@H]3CCN1[C@@H]32` gave PI5P4K alpha inh -3 and PLK1 PBD block -12%.
`O=c1c(-c2ccc(Cl)cc2)nc2cnc(N3CCOCC3)nc2n1C[C@H]1CCCO1` gave G9a block 14%[0.501 µM].
For COC(=O)c1sc(NC(=S)NC(=O)c2ccccc2)nc1C the results were BAZ2B block 0%, PI5P4K alpha inh 7, HP1b binding inh 16%, G9a block 9%[59 µM], PLK1 PBD block -5% and JMJD2A Tudor -10%.
Screening CCNc1nnc(SCC(=O)c2cc(C)n(C3CC3)c2C)s1 returned BAZ2B block -10%, PI5P4K alpha inh -2, HP1b binding inh 7%, G9a block 50µM*, PLK1 PBD block -7% and JMJD2A Tudor -33%.
`CCCN(CCC)CCCNC(=O)c1cc2c(=O)n(C)c3ccccc3c2s1` gave HP1b binding inh 62%, G9a block -18%[59 µM] and JMJD2A Tudor -11%.
For Cc1cc2nc(C3CCCCC3)c(Cc3cccc(Cl)c3)n2c(C)c1Br the results were PI5P4K alpha inh 12 and PLK1 PBD block 5%.
`CC(=O)Nc1ccc(SCC(Cc2ccccc2)N2CCN(CC(C)C)CCC2=O)cc1` (stereo unspecified) gave HP1b binding inh 39% and JMJD2A Tudor -20%.
`Cn1c2c(c3cnc4cc(Cl)ccc4c31)CN(Cc1ccc(Cl)cc1)CC2` gave HP1b binding inh 11%[57 µM] and JMJD2A Tudor -15%[57.1 µM].
`Cn1cnc2c(=O)oc3ccc(S(=O)(=O)N4CCN(c5ccccc5F)CC4)cc3c21` gave BAZ2B block -33%, HP1b binding inh 11%, G9a block -16%[59 µM] and JMJD2A Tudor -8%.
`S=c1nc[nH]c2c1cnn2-c1ccccc1` gave BAZ2B block -2%, PI5P4K alpha inh -4, HP1b binding inh 40%, PLK1 PBD block -2% and JMJD2A Tudor -10%.
CCOc1cc(CNCc2ccccn2)cc(Cl)c1OC was read as BAZ2B block 56µM*, PI5P4K alpha inh -3, HP1b binding inh 26%, G9a block inconclusive, PLK1 PBD block 2% and JMJD2A Tudor 45µM*.
